About 83,000 compounds went through this panel and 20% of them were active in at least one assay; those are over-represented in the sample as a whole.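 Interpretation: 100, growth as untreated; towards 0, rising growth inhibition; 0, no net growth; 0 to -100, cell death. Compounds scoring below 10 were considered active.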 Calls of active or inactive are those of the source.
The compounds below were run on T-47D breast (assay: NCI-60 one-dose screen, 48 h (100 = growth as untreated, 0 = no growth, -100 = all killed)). Conditions: 10 µM unless noted.

| SMILES | growth |
| --- | --- |
| O=C(Nc1cnc(Nc2ccc(N3CCOCC3)nc2)nc1Oc1ccc(C(F)(F)F)cc1)c1ccncc1 | 72.9% (inactive) |
| O=C(N/N=C\c1cccc([N+](=O)[O-])c1)N/N=C/c1cccc([N+](=O)[O-])c1 | 97.2% (inactive) |
| Oc1ccc(/C=C/c2ccc(O)cc2)cc1 | 69% (inactive) |
| CCNC(=O)Oc1ccc(/C(=C(/CC)Cc2ccccc2)c2ccc(OCCN3CCCC3)cc2)cc1 | 68.3% (inactive) |
| NNCCc1ccc(NC(=O)CCCc2ccc(C(=O)Nc3ccccc3N)cc2)cc1 | 28.7% (inactive) |
| COC(=O)CCC/C=C\C[C@H]1C=CC(=O)/C1=C/C[C@@H](O)C/C=C\CC(F)(F)F | 2.7% (active) |
| CCCCC#Cc1c(I)n(C)c(=O)[nH]c1=O | -2.85% (active) |
| N#CC1CCc2c(c(-c3ccc4nc(N)sc4c3)nc3ccc4[nH]ncc4c23)C1 (centres undefined) | 94% (inactive) |
| O=C(Cc1ccc(/C=C/C(=O)c2ncc[nH]2)cc1)Nc1cc(C(F)(F)F)cc(C(F)(F)F)c1 | 80.5% (inactive) |
| O=c1nc(-c2ccccc2)c2cc(-c3ccc(C(F)(F)F)nc3)ccc2[nH]1 | 95.3% (inactive) |
| CO[C@H]1CC(=O)n2c3ccccc3c3c4c(c5c6ccccc6n1c5c32)C(=O)NC4=O | 11.1% (inactive) |
| COc1cc(C2C(C(=O)OCc3ccccc3)=C(C)NC(C)=C2C(=O)OCc2ccccc2)cc(OC)c1OC | 11.9% (inactive) |
| Cc1cc2c(cc1C)N(C(=O)CCl)CC(=O)N2 | 15.6% (inactive) |
| Cc1ccc(S(=O)(=O)Oc2ccc3sc4cccc(NCCN(C)C)c4c(=O)c3c2)cc1 | -69.8% (active) |
| COc1ccc2c(c1)/C(=N/c1n[nH]c(=S)s1)C(=O)N2 | 69.6% (inactive) |
| O=C(Cc1ccc(NC(=O)c2cccc(Cl)c2)cc1)NCc1ccccc1 | 54.2% (inactive) |
| COc1ccc(-c2n[nH]c(=O)c3nc(NC(=S)Nc4ccc(Oc5ccccc5)cc4)sc23)cc1 | 81.9% (inactive) |
| C=CCn1c(SCC(=O)Nc2ccc(/C(C)=N/O)cc2)nnc1-c1cc(-c2ccc(S(N)(=O)=O)cc2)nc2ccccc12 | 27.4% (inactive) |
| C=C1CC[C@@H]2C(C)(C)[C@@H](O)CC[C@@]2(C)[C@@H]1COc1ccc2ccc(=O)oc2c1 | -12.4% (active) |
| O=C(O)COc1ccc(Cl)c(Cl)c1 | 95.7% (inactive) |

| SMILES | growth |
| --- | --- |
| O=C1Nc2ccccc2C1(c1c[nH]c2ccccc12)c1c[nH]c2ccccc12 | -21.2% (active) |
| COc1cc(Cl)c(C)cc1NC(=O)c1cc2ccccc2cc1O | 11.5% (inactive) |
| C/C(=N\O)[C@@H]1CC[C@]2(CO)CC[C@]3(C)[C@H](CC[C@@H]4[C@@]5(C)CCCNC(C)(C)[C@@H]5CC[C@]43C)[C@@H]12 | 72.5% (inactive) |
| Cc1cccc(N2CCC(=O)NC2=S)c1 | 105% (inactive) |
| Nn1c(=O)c(=O)[nH]c2c(cnn2-c2ccccc2)c1=O | 108% (inactive) |
| O=C(Cn1nnc2ccccc21)N/N=C/c1c[nH]c2ccccc12 | 37.1% (inactive) |
| O=C(O)/C=C/C(=O)Nc1cccc(Cn2nnc3cc(Cl)c(Cl)cc32)c1 | 93.2% (inactive) |
| CN1CCN(Cc2ccc(NC(=O)c3cncc(C#Cc4cnc(N)c5ccc(F)cc45)c3)cc2C(F)(F)F)CC1 | 43.5% (inactive) |
| Cc1ccc2c(-c3nnc(N)s3)cc(=O)oc2c1C | 72.9% (inactive) |
| CCOc1ccc(-n2nc(C(=O)NCc3ccccc3OC)nc2-c2cc(OC)c(OC)c(OC)c2)cc1 | 17% (inactive) |
| CC1=C(CCC(C)NCc2ccc(OCCCN3CCCCC3)cc2)C(C)(C)CCC1 (centres undefined) | -64.8% (active) |
| Cc1nc2ccccc2c(/C=C/c2ccccc2)c1C(=O)/C=C/c1ccccc1 | 15.6% (inactive) |
| CCN(CC)CCN1C(=O)c2c(c(C)c3c(oc4ccc(O)cc43)c2C)C1=O | 0.129% (active) |
| COc1ccc(Cn2cc(C(=O)N=Nc3c(O)[nH]c4c(C)cccc34)nn2)cc1 | 81% (inactive) |
| FC(F)(F)Oc1cccc(-c2cnc3ccc(-c4ccncc4)nn23)c1 | -0.156% (active) |
| Cc1c2cccnc2c(C)c2c1c1cc(CO)ccc1n2C | 17% (inactive) |
| CNCc1cccc2c1OCCOCCOCCNS(=O)(=O)c1ccc(cc1)-c1cnc(N)c(n1)C(=O)N2 | 70.4% (inactive) |
| CNC(C)[C@H]1CCC2C3CC=C4C(=O)[C@@H](NC(=O)C=C(C)C)CC[C@]4(C)C3CC[C@@]21C (some centres undefined) | -21% (active) |
| C=C1C(=O)O[C@H]2[C@H]1CC/C(COC(=O)/C=C\C(=O)NCc1ccc(Cn3c(=O)sn(CCCCC)c3=O)cc1)=C\CC[C@@]1(C)O[C@@H]21 | 71.7% (inactive) |
